Reference: PubChem BioAssay AID504773 (Broad Institute, 2011)
Entries with a potency or affinity are not part of this list. Calls of active or inactive are those of the source.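 How the source made its calls: active means polarization signal falls with dose and the fitted half-maximal concentration is at or below ten times the sample's top valid dose; inconclusive means flat curve at 30 to 70% inhibition, or poor fit; inactive means signal rises, flat within 30%, or potency beyond limit.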

target: Golgi-associated PDZ and coiled-coil motif-containing protein (Homo sapiens) (UniProt Q9HD26); experiment: potency against CAL PDZ-peptide interaction – biochemical, fluorescence polarization, Cerulean-tagged CAL PDZ, cherry-picks, dose response (AID 504773); settings: CAL PDZ-peptide binding, 1 h; series mostly up to 50 µM

outcome, inactive:
CCCCNC(=O)c1ccc(-n2c(=S)[nH]c3ccccc3c2=O)cc1, Cc1nn(C)cc1CN(C)C(=O)c1nn2c(c1Br)NC(c1cccs1)CC2C(F)(F)F (stereo unspecified), COc1cccc(CN2CCN(C3CSCCSC3)CC2CCO)c1 (stereo unspecified), CC(=O)N1CCN(c2ccc(NC(=O)C(c3ccccc3)c3ccccc3)cc2)CC1, COC(=O)c1cccc([N+](=O)[O-])c1CS(=O)(=O)c1ccc(C)cc1, O=C(O)c1[nH]c2ccccc2c1C(c1ccccc1)c1c(C(=O)O)[nH]c2ccccc12, Cc1ccc(-n2c(SCC(N)=O)nnc2-c2ccco2)cc1, CC(C)n1cc(C(=O)N2CCCC(N3CCN(c4ccc(F)cc4)CC3)C2)cn1 (stereo unspecified), CCOc1ccccc1CN1CCC(n2nccc2NC(=O)C2CCCC2)CC1, O=C1CN(C(=O)CC2C(=O)NCCN2Cc2ccccc2C(F)(F)F)CCN1 (stereo unspecified), CC1=C(C#N)C(=O)NC(=O)/C1=C\c1ccc(-c2cc(C)c(C)cc2[N+](=O)[O-])o1, COc1ccc(CC(=O)N2CCC(CCC(=O)Nc3ccccc3)CC2)cc1, C/C(=N/N1CCN(c2ccccn2)CC1)c1ccc([N+](=O)[O-])cc1, COc1cc(Br)c(C(=O)c2nccc3cc(OC)c(OC)cc23)cc1OC, CCNC(=S)N1CCc2cc(OC)c(OC)cc2C1COc1ccc(OC)cc1 (stereo unspecified), O=C(NC1(C(F)(F)F)NC(=O)N(C2CCCCC2)C1=O)C1CC1 (stereo unspecified), N=c1c(S(=O)(=O)c2ccc(Cl)cc2)cc2c(=O)n3ccccc3nc2n1C1CCCCC1, COc1ccc2ccccc2c1CN(C)Cc1ccccc1, CCN(CC)S(=O)(=O)c1cc(C(=O)Oc2ccccc2OC)ccc1OC, Cc1ccc(-c2[nH]c3ccccc3c2SCCN)cc1, S=C(NCCc1ccccc1)N1CCn2cccc2C1c1cccnc1 (stereo unspecified), CCCCN(CCCC)CCNC(=O)c1ccc2nc(-c3ccccc3NC(C)=O)c(=O)[nH]c2c1, NC(=O)c1cc2ccccc2o/c1=N\NC(=O)c1ccncc1, O=C(NC1CCCCCCC1)c1cc([N+](=O)[O-])ccc1Cl, CCC(C)NC(=O)C1CCCN(C(=O)Nc2ccc(F)cc2)C1 (stereo unspecified), CCOc1ccc(S(=O)(=O)N2CCCCC2)c(C)c1C, CC1(C2CC2)NC(=O)N(CC(=O)NCC(=O)Nc2ccc(F)c(F)c2F)C1=O (stereo unspecified), Cc1ccccc1N1CCN(S(=O)(=O)c2ccccc2)CC1, CC(=O)N1N=C(c2ccccc2)CC1c1ccccc1 (stereo unspecified), O=C(Nc1ccc([N+](=O)[O-])cc1)Nc1cnccn1, Cc1ccc(CN2CCN(Cc3nc4ccccc4nc3C)CC2CCO)cc1 (stereo unspecified), O=C(COC(=O)c1cccc(O)c1)NC(=O)Cc1ccccc1, O=C(NNC(=S)NC(=O)c1ccc(Br)cc1)c1ccc([N+](=O)[O-])cc1, O=C(NC(=S)NCCCN1CCOCC1)c1ccc(Br)cc1, O=C(NC(Cc1c[nH]c2ccccc12)C(=O)O)/C(=C/c1ccc(F)cc1)NC(=O)c1ccccc1 (stereo unspecified), CC(=O)Nc1cccc(NC(=O)CSc2nnc(NC(=O)c3ccco3)s2)c1
